Assay results as given in PubChem BioAssay AID1850 (Southern Research Specialized Biocontainment Screening …, 2009).
Screen size: about 310,000 compounds; about 1,000 (0.32%) were called active. A selection follows. Entries with a potency or affinity are not part of this list. Unmarked numbers belong to inactive results. No rule for the calls is given here.

Assay: PhoP regulon inhibitors, Salmonella typhi PhoP promoter GFP reporter, confirmatory (AID 1850);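 also: 0% = induced wells with vehicle and 100% = uninduced wells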
Settings: fluorescence, 4 h, at 50 µM, stronger effect = higher value

Which inhibition does the source give for Cc1cc(C(=O)CC#N)c(C)n1-c1ccc(OC(F)F)cc1 here?
The inhibition was -0.727%.

For O=C(C[n+]1ccc2ccccc2c1)c1cccc2ccccc12, which inhibition is on record?
Its inhibition is -0.15%.

With Cc1ccc(S(=O)(=O)NNC(=O)c2sc(=S)n(C)c2C)cc1 as the compound, how does the inhibition read?
The inhibition was -24.1%.

For Cc1ccc(N2C(=O)C3C4C=CC(CNC(=S)N5CCN(c6ccccn6)CC5)(O4)C3C2=O)cc1 (stereo unspecified), which inhibition is on record?
Its inhibition is 5.6%.

With COc1ccc(/C=N\NC(=O)c2cccc(F)c2)cc1COc1ccccc1 as the compound, how does the inhibition read?
The inhibition was -7.03%.

Which inhibition does the source give for C=CC1=C(C(=O)O)N2C(=O)C(NC(=O)Cc3ccccc3)C2SC1 (stereo unspecified) here?
Its inhibition is -5.97%.

Which inhibition does the source give for CC1=C(C(=O)O)N2C(=O)C(NC(=O)CCCC(=O)O)C2SC1 (stereo unspecified) here?
The inhibition was 10.9%.

With CC1=C(C(=O)O)N2C(=O)C(NC(=O)c3ccn(C)n3)C2SC1 (stereo unspecified) as the compound, how does the inhibition read?
The inhibition was 7.91%.

With C[C@H]1[C@H](NC(=O)C(=NOC(C)(C)C(=O)O)c2csc(N)n2)C(=O)N1S(=O)(=O)O as the compound, how does the inhibition read?
Its inhibition is 1.3%.

Which inhibition does the source give for O=C(O)C[C@H]1c2ccccc2S(=O)(=O)N1c1ccccc1 here?
Its inhibition is -12.5%.

Which inhibition does the source give for Cc1nn(Cc2noc(C(=O)NCc3ccc(F)cc3)n2)c(C)c1Br here?
Its inhibition is 5.51%.

For O=C(CCc1nnc(Cc2cccc(C(F)(F)F)c2)o1)NC1CC1, which inhibition is on record?
Its inhibition is 2.17%.

With COc1ccc(N(CC(=O)Nc2ccccc2C(=O)NCCc2ccccc2)S(C)(=O)=O)cc1OC as the compound, how does the inhibition read?
Its inhibition is -12.9%.

For CC(=O)Nc1ccc(S(=O)(=O)Oc2ccccc2N2C(=O)C3C4CCC(C4)C3C2=O)cc1 (stereo unspecified), which inhibition is on record?
Its inhibition is 1.86%.

With COc1ccc(N(CC(=O)NC2CC3CCC2C3)S(=O)(=O)c2ccc(C)cc2)cc1 (stereo unspecified) as the compound, how does the inhibition read?
The inhibition was -6.68%.

For CN(C)CCCNc1ccc(-c2n[nH]c(=O)c3ccccc23)cc1[N+](=O)[O-], which inhibition is on record?
The inhibition was -4.76%.

With Cc1ccc2nc(C)c(Cl)c(=O)n2c1 as the compound, how does the inhibition read?
Its inhibition is -9.57%.

For COc1ccc(CCNC(=O)CCCCC(=O)NCCc2ccc(OC)cc2)cc1, which inhibition is on record?
The inhibition was -3.5%.

For O=S(=O)(NC1CCCCCC1)c1cccc2cccnc12, which inhibition is on record?
The inhibition was 5.87%.

For COc1ccc(C(=O)O/N=C(/c2ccccc2)c2ccncc2)cc1OC, which inhibition is on record?
Its inhibition is -4.7%.

With O=c1cc(-c2ccc(O)cc2)oc2cc(O)cc(O)c12 as the compound, how does the inhibition read?
Its inhibition is 1.38%.

With COc1c(O)c(O)c2oc(-c3ccccc3)cc(=O)c2c1OC as the compound, how does the inhibition read?
Its inhibition is 9.73%.

For CCOC(=O)CC1(C)OCC(C[N+]2(C)CCCCC2)O1 (stereo unspecified), which inhibition is on record?
The inhibition was 5.82%.

For COC(=O)[C@@H]1C[C@@]2(O)[C@H](O)[C@H](O)[C@H](O)C[C@H]2N1Cc1ccc(-c2ccccc2)cc1, which inhibition is on record?
Its inhibition is -7.22%.

Which inhibition does the source give for COC(=O)c1ccc2c(=O)n(Cc3ccc(C(=O)NCCCN4CCC(C)CC4)cc3)c(=S)[nH]c2c1 here?
Its inhibition is 2.98%.

With CC1CCN(CCNC(=O)c2ccc3c(=O)n(Cc4ccc(Cl)cc4)c(=S)[nH]c3c2)CC1 as the compound, how does the inhibition read?
The inhibition was 4.39%.

Which inhibition does the source give for COc1ccc(S(=O)(=O)NN(C)c2ncc(C(F)(F)F)cc2Cl)cc1 here?
Its inhibition is 2.03%.

Which inhibition does the source give for CC(=O)NCCC(=O)NCC1(N(C)Cc2ccccc2)Cc2ccccc2C1 here?
Its inhibition is -1.56%.

Which inhibition does the source give for c1ccc(-c2cc(N3CCCCC3)nc(-c3ccccc3)n2)cc1 here?
The inhibition was 5.32%.

With CO[C@@]12[C@H](COC(N)=O)C3=C(C(=O)C(C)=C(N)C3=O)N1C[C@@H]1N[C@@H]12 as the compound, how does the inhibition read?
The inhibition was 6.71%.

Which inhibition does the source give for O=C(ONC1=NCCCCC1)c1cccc([N+](=O)[O-])c1 here?
Its inhibition is -5.28%.

Which inhibition does the source give for Cc1ccnc(-n2c(C)nc3ccccc3c2=O)c1 here?
The inhibition was -16%.

For O=C(NC1CC2CCCC(C1)N2C(=O)Nc1ccccc1)c1ccccc1 (stereo unspecified), which inhibition is on record?
The inhibition was -0.41%.

With COc1cc(C)c(CN2CCC(n3nccc3NC(=O)C3CCOC3)CC2)cc1C (stereo unspecified) as the compound, how does the inhibition read?
The inhibition was -6.02%.

For CC(C)N1CC(C(=O)Nc2ccc(C#N)cc2)CC1=O (stereo unspecified), which inhibition is on record?
Its inhibition is -2.49%.

With Cc1cc(Cl)ccc1OCC(=O)n1cc(C(=O)c2cc(Cl)ccc2O)cn1 as the compound, how does the inhibition read?
Its inhibition is -8.17%.

For Cc1ncc(CC(=O)n2cc(C(=O)c3cc(F)ccc3O)cn2)s1, which inhibition is on record?
Its inhibition is 23.5%.

With O=C(NCCc1ccccc1)c1nccc2ccccc12 as the compound, how does the inhibition read?
Its inhibition is 3.49%.

With COCCC(=O)N1CCC(Oc2ccc(C(=O)N3CCC[C@H]3CO)cc2)CC1 as the compound, how does the inhibition read?
The inhibition was -1.9%.

With CCOC(=O)C1CCCN(C2CCN(Cc3nc(Cc4ccccc4)no3)CC2)C1 (stereo unspecified) as the compound, how does the inhibition read?
Its inhibition is -4.46%.

For O=C(O)c1cc(S(=O)(=O)NC(CO)C(O)c2ccc([N+](=O)[O-])cc2)ccc1Br (stereo unspecified), which inhibition is on record?
The inhibition was 5.04%.

For Cc1ccc(NC(=S)NC(CO)C(O)c2ccc([N+](=O)[O-])cc2)cc1 (stereo unspecified), which inhibition is on record?
The inhibition was 8.81%.

With CS(=O)(=O)c1ccc(C(=O)NCc2ccccc2F)cc1 as the compound, how does the inhibition read?
Its inhibition is 2.01%.

With CS(=O)(=O)c1ccc(C(=O)NC(Cc2ccccc2)c2ccccc2)cc1 (stereo unspecified) as the compound, how does the inhibition read?
The inhibition was 2.4%.

With Cc1ccc(-n2nc(C(=O)NN)c(C)c(C#N)c2=O)cc1Cl as the compound, how does the inhibition read?
The inhibition was -0.01%.

Which inhibition does the source give for CCOC(=O)N1CCC(NC(=O)c2ccccc2C(=O)O)CC1 here?
Its inhibition is 2.93%.

With CCN(CC)S(=O)(=O)c1ccc(C)c(NC(=O)COc2ccc3c(C)cc(=O)oc3c2)c1 as the compound, how does the inhibition read?
The inhibition was -6.3%.

Which inhibition does the source give for CCCn1nnc(NC(=O)c2ccc([N+](=O)[O-])cc2Cl)n1 here?
Its inhibition is -8.6%.

Which inhibition does the source give for Fc1ccc(-c2nc3ccccn3c2NCc2ccc3c(c2)OCO3)cc1 here?
Its inhibition is -6.33%.

Which inhibition does the source give for Clc1ccc(CNCCC2=CCCCC2)cc1 here?
Its inhibition is -4.93%.

For O=C(NCCC1=CCCCC1)C(=O)NCc1ccccc1, which inhibition is on record?
Its inhibition is -1.97%.

Which inhibition does the source give for Cc1ccc(CNC(=O)C(=O)NCCC2=CCCCC2)cc1 here?
Its inhibition is -20.6%.

With Cc1ccc(NC(=S)NCCC2=CCCCC2)cc1 as the compound, how does the inhibition read?
Its inhibition is -0.73%.

With CC(C)[C@H](NC(=O)c1ccccc1Cl)C(=O)OCc1cc([N+](=O)[O-])cc2c1OCOC2 as the compound, how does the inhibition read?
The inhibition was -4.37%.

For O=C(O)CCC(=O)Nc1nc2nccc(-c3ccccc3)n2n1, which inhibition is on record?
Its inhibition is -7.87%.

Which inhibition does the source give for CCOc1cc(/C=C2/C(=N)N3N=C(C)SC3=NC2=O)ccc1OS(=O)(=O)c1ccc(C)cc1 here?
Its inhibition is 18.2%.

For O=C(Nc1cc2c3c(c1)CC(=O)N3CCC2)c1ccc(Br)o1, which inhibition is on record?
Its inhibition is 2.71%.

For CCNC(=S)NNC(=O)c1cc(-c2cccc(OCC)c2)nc2ccccc12, which inhibition is on record?
Its inhibition is 10.8%.

With O=C(CCc1ccccc1)NNC(=O)c1ccccc1Br as the compound, how does the inhibition read?
Its inhibition is -5.24%.

Which inhibition does the source give for CCNc1ccc(C2(O)C(=O)c3ccccc3C2=O)cc1 here?
The inhibition was -8.28%.

For O=[N+]([O-])c1cccc2c(Cl)ccnc12, which inhibition is on record?
Its inhibition is 5.29%.

Which inhibition does the source give for Oc1ccc(F)c2cccnc12 here?
The inhibition was 8.36%.

With Clc1cc2cccnc2c2ccccc12 as the compound, how does the inhibition read?
The inhibition was -17.8%.

For O=[N+]([O-])c1cc2cccnc2c2ncccc12, which inhibition is on record?
The inhibition was -13.3%.

Which inhibition does the source give for Cc1ccc([N+](=O)[O-])c2cccnc12 here?
Its inhibition is -3.26%.

Which inhibition does the source give for O=[N+]([O-])c1ccc(O)c2cccnc12 here?
Its inhibition is 2.39%.

For O=[N+]([O-])c1ccc(Cl)c2cccnc12, which inhibition is on record?
Its inhibition is -13%.

For Oc1c(I)cc(I)c2cccnc12, which inhibition is on record?
The inhibition was 8.57%.

With Cc1oc2cc3oc(=O)c(CC(=O)NCC(=O)N[C@@H](C(=O)O)c4ccccc4)c(C)c3cc2c1C as the compound, how does the inhibition read?
The inhibition was 3.13%.

With Cc1ccccc1OCC(=O)Nc1nc2ccccc2[nH]1 as the compound, how does the inhibition read?
Its inhibition is 9.79%.

Which inhibition does the source give for COc1cccc(CN2CCNC(=O)C2CC(=O)N2CCOc3ccccc3C2)c1OC (stereo unspecified) here?
Its inhibition is -0.13%.

For O=c1cc(-c2ccccc2)nc(SCCOc2ccccc2Cl)[nH]1, which inhibition is on record?
Its inhibition is 3.72%.

For Cc1ccc(C(=O)Nc2cccnc2)cc1S(=O)(=O)N1CCCC1, which inhibition is on record?
Its inhibition is -5.54%.

Which inhibition does the source give for O=c1[nH]c(=S)[nH]c(O)c1N=Nc1ccc2c(c1)OCO2 here?
The inhibition was -4.29%.

With Cc1ccc(Cl)cc1N1CCN(C(=O)Cc2ccc(-n3c(=O)[nH]c4ccsc4c3=O)cc2)CC1 as the compound, how does the inhibition read?
The inhibition was 2.93%.

Which inhibition does the source give for O=C1Nc2ccccc2/C1=C/c1ccccc1F here?
The inhibition was -2.26%.

With O=C(c1nc2ccccn2c1CN1CCN(c2ccccc2O)CC1)N1CCCC1 as the compound, how does the inhibition read?
Its inhibition is -2.41%.

Which inhibition does the source give for OC(C#CCN1CCCCC1)c1ccccc1 (stereo unspecified) here?
Its inhibition is -17.1%.

With Cc1ccc(NC(=O)CSc2ncccc2C(=O)Oc2cccc([N+](=O)[O-])c2)cc1Cl as the compound, how does the inhibition read?
The inhibition was -7.7%.

For CCOc1ccc(S(=O)(=O)NCCC(=O)NCc2cccnc2)cc1, which inhibition is on record?
Its inhibition is 9.15%.

Which inhibition does the source give for C#CCOCCOCCOCCNc1nc(N2CCN(C(=O)CCCCCCCCCCNC(=O)[C@@H](CCC(=O)O)n3cc(CCCCCN)nn3)CC2)nc(N2CCN(C(=O)CCCCCCCCCCNC(=O)[C@H]([C@@H](C)CC)n3cc(CCCCCN)nn3)CC2)n1 here?
Its inhibition is -8.02%.

Which inhibition does the source give for C#CCOCCOCCOCCNc1nc(N2CCN(C(=O)CCCCCCCCCCNC(=O)[C@H]([C@@H](C)CC)n3cc(CCCCCN)nn3)CC2)nc(N2CCN(C(=O)CCCCCCCCCCNC(=O)[C@@H]([C@H](C)O)n3cc(C)nn3)CC2)n1 here?
Its inhibition is 60.5%.

Which inhibition does the source give for C#CCOCCOCCOCCNc1nc(N2CCN(C(=O)CCCCCCCCCCNC(=O)[C@H]([C@@H](C)CC)n3cc(CCCCCN)nn3)CC2)nc(N2CCN(C(=O)CCCCCCCCCCNC(=O)[C@H](CCCCN)n3cc(CCCC(=O)O)nn3)CC2)n1 here?
The inhibition was -21.1%.

With C#CCOCCOCCOCCNc1nc(N2CCN(C(=O)CCCCCCCCCCNC(=O)[C@H](CCCCN)n3cc(CCO)nn3)CC2)nc(N2CCN(C(=O)CCCCCCCCCCNC(=O)[C@@H]([C@H](C)O)n3cc(C)nn3)CC2)n1 as the compound, how does the inhibition read?
Its inhibition is -15.8%.

Which inhibition does the source give for CCC(Oc1ccc(C)cc1)C(=O)Nc1ccc2c(c1)n(C)c(=O)n2C (stereo unspecified) here?
Its inhibition is -3.92%.

Which inhibition does the source give for CCNC(=O)CC1SC(=Nc2cccc3ccccc23)N(C)C1=O (stereo unspecified) here?
The inhibition was -5.94%.
